Test results taken from PubChem BioAssay (NCI).
Compounds without any hit were thinned out: in the full panel of roughly 83,000, 20% have a hit.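 Assay: single dose, 48 h. Readout: percent growth (0 = no net growth; negative = cell death). Active: <10.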 Unmarked numbers belong to inactive results. The source made the active and inactive calls.

Key:
Assay in all cases: NCI-60 one-dose screen, 48 h (100 = growth as untreated, 0 = no growth, -100 = all killed)
Conditions in all cases: 10 µM unless noted
[1] = test system: HCT-15 colon
[2] = test system: HT29 colon
[3] = test system: SNB-75 CNS
[4] = test system: SNB-19 CNS
[5] = test system: U251 CNS
[6] = test system: PC-3 prostate
[7] = test system: SK-MEL-5 melanoma
[8] = test system: UACC-62 melanoma
[9] = test system: LOX IMVI melanoma
[10] = test system: SK-MEL-28 melanoma
[11] = test system: SK-MEL-2 melanoma
[12] = test system: EKVX NSCLC
[13] = test system: SN12C renal
[14] = test system: UO-31 renal
[15] = test system: TK-10 renal
[16] = test system: ACHN renal
[17] = test system: CAKI-1 renal
[18] = test system: CCRF-CEM leukemia
[19] = test system: MOLT-4 leukemia

Structure (SMILES) | growth [1] | growth [2] | growth [3] | growth [4] | growth [5] | growth [6] | growth [7] | growth [8] | growth [9] | growth [10] | growth [11] | growth [12] | growth [13] | growth [14] | growth [15] | growth [16] | growth [17] | growth [18] | growth [19]
CCSc1ccc2c(c1)N(CCCN1CCN(C)CC1)c1ccccc1S2 | 2.48% (active) | -14.7% (active) | 28.3% | 68.8% | 36.2% | 51.9% | -98.7% (active) | -43% (active) | -82.5% (active) | -85.2% (active) | 69% | 59.3% | 57.6% | 9.67% (active) | 55.6% | 43.5% | 50% | 27.9% | 18.5%
CN(C)C(C(N)=O)c1ccc(Cl)cc1 (centres undefined) | 108% | 104% | 93.6% | 99.9% | 93.4% | 95.1% | 101% | 90.8% | 95.7% | 101% | 102% | 97.8% | 103% | 94.2% | 92.2% | 95.2% | 93.4% | 115% | 95.5%
CC(C)(C#N)N1CCN(c2ccccc2Cl)CC1 | 103% | 96.4% | 102% | 118% | 102% | 102% | 114% | 112% | 87.3% | 112% | 103% | 97.2% | 108% | 81.8% | 104% | 109% | 94.5% | 100% | 97.8%
COc1cc2nc(-c3ccc(C(F)(F)F)cc3)cc(OCCN3CCCC3)c2cc1OC | 67.3% | 66.4% | 71.6% | 88.7% | 76.8% | 73.8% | 84.4% | 93.3% | 27% | 78.6% | 105% | 68.8% | 72.2% | 54.2% | 92.9% | 84.1% | 68.7% | 77.8% | 74.2%
Cc1cc(C)n(Nc2nc3ccccc3[nH]c2=O)c(=O)c1C#N | 102% | 110% | 79.5% | 93.1% | 95.4% | 94.8% | 95.3% | 94.8% | 91.5% | 104% | 108% | 88.2% | 89.8% | 78.8% | 111% | 94.1% | 89.9% | 109% | 96.7%
COc1ccc(Cn2nc(-c3cc(OC)c(OC)c(OC)c3)c3c2CCc2cnoc2-3)cc1OC | 53.1% | 22% | 37.8% | 65.4% | 62.1% | 65% | 38.7% | 51.1% | 47% | 64.9% | 38% | 77.7% | 60.6% | 32.7% | 72.5% | 74.9% | 50.3% | 55.6% | 36.2%
O=C(O)/C=C\C(=O)N1C/C(=C\c2ccccc2Cl)C(=O)/C(=C/c2ccccc2Cl)C1 | -48.8% (active) | -78.1% (active) | -10.3% (active) | -52.7% (active) | -75.2% (active) | 16.7% | -54.1% (active) | -60.3% (active) | -69.3% (active) | -39.6% (active) | 37% | 40.1% | -30.7% (active) | -64.9% (active) | 0.472% (active) | 20.3% | 0.997% (active) | 3.66% (active) | 4.86% (active)
C=C(C)[C@@H]1CC[C@]2(C(=O)NCC(=O)OC)CC[C@]3(C)[C@H](CC[C@@H]4[C@@]5(C)Cc6c([nH]c7ccccc67)C(C)(C)[C@@H]5CC[C@]43C)[C@@H]12 | 81.9% | 60.8% | 114% | 82.5% | 58.9% | 49.1% | 81.7% | 76.6% | 70.7% | 95% | 78.2% | 71.5% | 70.9% | 65.1% | 89.3% | 60.5% | 58.6% | 57.2% | 40.9%
C(=C\c1n(Cc2ccc3ccccc3c2)c(-c2ccccc2)c(-c2ccccc2)[n+]1Cc1ccc2ccccc2c1)/c1ccccc1 | -81.2% (active) | -63.5% (active) | -99.9% (active) | -93.7% (active) | -80.6% (active) | -81.2% (active) | -99.1% (active) | -89.9% (active) | -96% (active) | -80.8% (active) | -68.7% (active) | -77.5% (active) | -91% (active) | -99.1% (active) | -81.8% (active) | -94.9% (active) | -100% (active) | -17.8% (active) | -43.5% (active)
CCOC(=O)C1=C(C)NC(C)=C(C(=O)OCC)C1c1cc(Br)c(O)c(OC)c1 | 30.9% | 71.4% | 8.16% (active) | 45.2% | 33.1% | 32.6% | 19.5% | 48.8% | 36.7% | 47.5% | -7.22% (active) | 42.5% | 48.5% | 40.3% | 34.1% | 61.3% | 30.1% | 19.9% | 44.8%
COc1cccc(-c2nc3occn3c2-c2ccnc(NCCCNS(=O)(=O)c3cccc(F)c3)n2)c1 | 83.4% | 50.7% | 117% | 109% | 111% | 79.4% | 48.2% | 45.2% | 86.5% | 89.5% | 90.2% | 79.8% | 87.7% | 69.8% | 131% | 84.5% | 78.2% | 81.3% | 67.7%
O=C1OC(=O)C2C1CC=CC2c1ccccc1 (centres undefined) | 105% | 86.3% | 83.7% | 93.7% | 87.8% | 73.1% | 98.6% | 94.4% | 71.7% | 91.8% | 97.3% | 90.9% | 87.6% | 88.9% | 102% | 104% | 102% | 84.2% | 90.6%
O=C(Nc1nc(-c2ccccc2Cl)cs1)c1cc(-c2ccccc2)nc2ccc(Cl)cc12 | 11.9% | 85.3% | 92.9% | 80.6% | 62.5% | 73.2% | 43.8% | 41.8% | 21.6% | 70.8% | 69.9% | 92.2% | 37.9% | 52.3% | 88% | 84.9% | 81.5% | 18.8% | 25.8%
Cc1nn(-c2ccccc2)c(N2CCOCC2)c1/C=N/N=c1\sc2ccccc2n1C | 39.1% | 66.5% | 99.2% | 87.3% | 55.2% | 49% | 38.5% | 71.1% | 57.9% | 75.9% | 105% | 82.2% | 81.7% | 65.2% | 129% | 82.4% | 67.3% | 67.3% | 58.6%
COC(=O)N[C@H]1CCc2cc(OC)c(OC)c(OC)c2-c2ccc(SC)c(=O)cc21 | 9.48% (active) | 2.35% (active) | 32.4% | 31.1% | 12.8% | 22.4% | -42.9% (active) | 34.9% | 15.7% | 56.9% | 12.5% | 32.2% | 23.9% | 44.5% | 47% | 24.9% | 17% | 15.6% | 9.69% (active)
FC(F)(F)c1cccc(Nc2ccccc2)c1 | 99.4% | 105% | 94.7% | 98.2% | 97.7% | 102% | 103% | 96.5% | 98.7% | 102% | 88.7% | 101% | 101% | 97.6% | 94% | 99.6% | 97.5% | 109% | 89.9%
C=C(C)[C@@H]1CC[C@]2(C=O)CC[C@]3(C)[C@H](CC[C@@H]4[C@@]5(C)CCCNC(C)(C)[C@@H]5CC[C@]43C)[C@@H]12 | 34.3% | 14% | 110% | 84.6% | 50.4% | 48% | 66% | 69.9% | 84.9% | 96.7% | 89.5% | 96.6% | 74.1% | 69% | 88.2% | 88.1% | 89.4% | 59.7% | 49.1%
COc1cc2nc(-c3ccc(C(F)(F)F)cc3)cc(OCCN3CCC(O)CC3)c2cc1OC | 53.8% | 47% | 58.1% | 89% | 69.2% | 71.8% | 68% | 84.5% | -20.6% (active) | 80.7% | 103% | 61.9% | 57.5% | 52.4% | 86.1% | 75.5% | 34.6% | 84.8% | 77%
C1=C2CNCC3=Cc4ccc5ccccc5c4OC23Oc2c1ccc1ccccc21 | 21.7% | 19.1% | 34.5% | 59.6% | 38.9% | 39.1% | 35.6% | 25.6% | 18.9% | 46.7% | 51.9% | 66.4% | 63.2% | 36.3% | 89.7% | 37.2% | 31.1% | 43.3% | 45.8%
N#Cc1c(NC(=O)c2cccc(Br)c2)sc2c1CCCC2 | 45.8% | 59.5% | 84.4% | 81.1% | 88.2% | 90.9% | 89.8% | 71.7% | 80% | 86.3% | 91.9% | 92.3% | 83.9% | 82.3% | 79.2% | 75.6% | 73% | 63.5% | 52.3%
CC(=O)c1c(-c2ccc(OC(F)(F)F)cc2)nc2ccccn12 | 94.9% | 74.2% | 91.9% | 99.1% | 89.8% | 95.1% | 96.6% | 105% | 91.6% | 90% | 81.5% | 96% | 103% | 81.6% | 6.58% (active) | 95.7% | 92.4% | 109% | 118%
CCCNC(=O)Oc1ccc(/C(=C(\C)c2ccccc2)c2ccc(OCCN3CCCCC3)cc2)cc1 | 19.2% | 4.11% (active) | 88.9% | 79% | 56.4% | 57.1% | 77.8% | 70.6% | 73.8% | 70.5% | 90.6% | 82.2% | 71.4% | 46.5% | 90.2% | 91% | 65.8% | 72.2% | 60.1%
CNC(=O)c1c(NC(=O)c2ccc(C(C)C)cc2)sc2c(CN(C)C)c(O)ccc12 | 14.2% | 87.1% | 98.1% | 103% | 81.7% | 79.4% | 96% | 99.9% | 57.3% | 94.5% | 90.2% | 90.2% | 99.4% | 64.5% | 86.8% | 66.6% | 85.1% | 56.7% | 72.4%
Cc1n[nH]c(C)c1-c1c(C)n[nH]c1C | -13.6% (active) | 7.37% (active) | 35.2% | 28.3% | 1.27% (active) | 17.8% | 0.89% (active) | 7.89% (active) | -64.3% (active) | 11.9% | 29.9% | 18.2% | 9.52% (active) | -0.471% (active) | 13% | -47.7% (active) | -36% (active) | 12.3% | 0.721% (active)
N#Cc1ccc(-c2ccc3c(c2)NC(=O)/C3=C\c2ccc[nH]2)cc1 | 58.3% | 103% | 57% | 99.3% | 103% | 84.7% | 85.4% | 88.4% | 97.5% | 107% | 89.3% | 26.5% | 95.8% | 72% | 54.4% | 101% | 82.4% | 103% | 109%
Nc1nc(SN=Nc2ccc(S(N)(=O)=O)cc2)c2[nH]cnc2n1 | 12.6% | 9.84% (active) | 5.46% (active) | 103% | 42.7% | 23.8% | 46.7% | 0.536% (active) | -9.46% (active) | 15.6% | -3.49% (active) | 28.6% | 24.2% | 22.5% | -9.94% (active) | 15.9% | 1.85% (active) | -2.18% (active) | -1.6% (active)
